Experimental data: PubChem BioAssay AID624352 (Sanford-Burnham Center for Chemical Genomics, 2012)
Among all 360,000 compounds or so, about 2,600 (0.72%) were called active. Only a selection was taken, and actives are over-represented in it overall. Values without a mark were called inactive.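 How the source made its calls: active means inhibition of the luminescence signal of 40% or more relative to plate controls, in a single-dose primary screen at 18.75 µM; inactive means the rest.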

Assay: blockers of HIF-2a driven luciferase – luminescence, 786-0 RCC cells, primary screen (AID 624352)
Details: 786-0 RCC cells HIF-2a reporter, overnight, at 18.8 µM, active compounds read high

Question: With `NS(=O)(=O)c1cc2c(cc1Cl)NC(C(Cl)Cl)NS2(=O)=O` (stereo unspecified) as the molecule, how does the inhibition read?
Answer: 2.3%

Question: Which inhibition does the source give for `CC(C)(O)C1=C[N+](=O)CC=C1` here?
Answer: -0.393%

Question: With `CC(OC(=O)c1ccccc1NCCO)C(=O)Nc1ccnn1C(C)C` (stereo unspecified) as the molecule, how does the inhibition read?
Answer: 10%

Question: For `Cc1c(CCC(=O)N[C@@H](CC(C)C)C(=O)O)c(=O)oc2c(C)c3oc4c(c3cc12)CCCC4`, which inhibition is on record?
Answer: 31.2%

Question: With `CCC(C)Cn1c(O)cc2nn(-c3nc4ccccc4s3)c(=O)c-2c1C` (stereo unspecified) as the molecule, how does the inhibition read?
Answer: 80.9% (active)

Question: For `COc1cc(OC)c(NS(=O)(=O)c2cn(C)cn2)cc1Cl`, which inhibition is on record?
Answer: 6.21%

Question: Which inhibition does the source give for `O=C(CN1CCN(Cc2ccccc2)CC1)Nc1ccc(F)c(F)c1` here?
Answer: -1.13%

Question: Which inhibition does the source give for `O=C(CN1CCN(C2CCS(=O)(=O)C2)CC1)N1N=C(c2ccc(Cl)cc2)CC1c1ccco1` (stereo unspecified) here?
Answer: 47.5% (active)

Question: For `Cc1ccc(CNC(=O)COC(=O)C2CCC2)cc1`, which inhibition is on record?
Answer: 2.35%

Question: Which inhibition does the source give for `CC(C)(C)CC(=O)Nc1nc(C(N)Cc2ccc(C(F)(F)F)cc2)cs1` (stereo unspecified) here?
Answer: 11.1%

Question: With `CC1(C)OC(=O)C2=C(C[C@@H](C3CCCC3)O[C@@H]2c2ccc(Cl)cc2)O1` as the molecule, how does the inhibition read?
Answer: 8.87%

Question: For `CC(C)(C)C(=O)NC(NC(=S)Nc1ccc(S(N)(=O)=O)cc1)C(Cl)(Cl)Cl` (stereo unspecified), which inhibition is on record?
Answer: 5.45%

Question: For `O=S(=O)([N-]c1nc2ccccc2nc1-[n+]1ccc(Cc2ccccc2)cc1)c1ccc(Br)s1`, which inhibition is on record?
Answer: 52.2% (active)

Question: Which inhibition does the source give for `Cc1nc(SCC(=O)c2ccccc2)c([N+](=O)[O-])[nH]1` here?
Answer: 8.52%

Question: Which inhibition does the source give for `CN(C)S(=O)(=O)c1ccc(Oc2ccc(S(=O)(=O)N(C)C)cc2)cc1` here?
Answer: 0.813%

Question: Which inhibition does the source give for `O=C1Nc2cc(C(=O)N3CCC(N4CCCCC4)CC3)ccc2S/C1=C\c1ccccc1` here?
Answer: -25.5%

Question: Which inhibition does the source give for `CC(=O)Nc1ccc(NC(=O)[C@@H](NC(=O)c2cccc(C)c2)C(C)C)cc1` here?
Answer: 4.88%

Question: With `COc1cc(C2C(C(=O)c3sc(C)nc3C)=C(O)C(=O)N2CCN(C)C)cc(OC)c1OC` (stereo unspecified) as the molecule, how does the inhibition read?
Answer: 17.5%

Question: With `C=CCC[C@@H](Cc1ccc(F)cc1)C(=O)O[C@H](CNC(=O)[C@H](CC=C)CC(=O)N(CCO)Cc1ccccc1)c1ccccc1` as the molecule, how does the inhibition read?
Answer: 12.7%

Question: With `COc1ccc(OC)c(-c2c(=O)n(OCc3ccccc3Br)c3ccccc3[n+]2[O-])c1` as the molecule, how does the inhibition read?
Answer: 23.8%

Question: Which inhibition does the source give for `O=[N+]([O-])c1c(NCCO)cc(Sc2nc3ccccc3s2)c2nonc12` here?
Answer: 87% (active)

Question: Which inhibition does the source give for `CC(C)OCCCNC(=O)CNC(=O)c1cccs1` here?
Answer: -6.91%

Question: With `CN1C(=O)[C@H]2[C@@H](/C=C/c3ccccc3)N3C(=O)CN(Cc4ccc(-c5ccccc5)cc4)C(=O)[C@@]3(C)[C@H]2C1=O` as the molecule, how does the inhibition read?
Answer: -8.21%

Question: For `O=C(NCCC1=CCCCC1)c1ccc(Cl)c([N+](=O)[O-])c1`, which inhibition is on record?
Answer: -91%

Question: Which inhibition does the source give for `Cc1ccc(CS(=O)(=O)CCC(=O)NC2CC2)cc1` here?
Answer: 11.4%

Question: With `c1ccc(-c2cnc(CN3CCN(c4ccccc4)CC3)o2)cc1` as the molecule, how does the inhibition read?
Answer: -16.5%

Question: With `O=C(/C=C/c1ccc(Cl)c([N+](=O)[O-])c1)c1ccc(O)cc1` as the molecule, how does the inhibition read?
Answer: 79% (active)

Question: With `CN1OC[C@@H]2CN(S(=O)(=O)c3cccc(C(F)(F)F)c3)[C@H](c3ccc(-c4cc5ccccc5o4)cc3)C[C@@H]21` as the molecule, how does the inhibition read?
Answer: 50.8% (active)

Question: With `Cc1nc(C(F)(F)F)ccc1C(=O)N1CCC1(C)C(=O)NS(=O)(=O)c1ccccc1` (stereo unspecified) as the molecule, how does the inhibition read?
Answer: 18.3%

Question: For `O=C(CCl)N(Cc1cccc([N+](=O)[O-])c1)c1cccc(Cl)c1`, which inhibition is on record?
Answer: 40.9% (active)

Question: For `Cc1ccc(NC(=O)N2CCC(C(=O)NCc3ccc(F)cc3)CC2)cc1`, which inhibition is on record?
Answer: 11.1%
